# Results as given in PubChem BioAssay (EPA / NIEHS).
# Several values for one entry are separate records, joined by “and”; a condition that tells them apart may be missing. Equal entries are not always repeated. Some structures have more than one record in an assay (separate samples or runs), and their calls can disagree. Activity calls are given as the source filed them. Rule for the calls: active = hit-call score of the fitted dose curve at least 0.9, where 1 is the maximum; inactive = score below 0.9.
# Assay: APR_HepG2_MitoMembPot_72hr: Apredica 72-hour HepG2 Assay for Mitochondrial Membrane Potential (AID 2282917)
# Conditions: imaging, actives raise or lower the signal
# Procedure, shortened: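 Membrane potential read by MitoTracker Red CMXRos (250 nM, 30 min, pre-fixation) fluorescence imaging of HepG2 after 72 hr exposure. Ten concentrations, 0.39–200 uM, duplicate wells, 0.5% DMSO; fitted in both directions against DMSO baseline.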
SMILES,outcome,AC50
COC(=O)C=C(C)OP(=O)(OC)OC,inactive,
Cc1ccc(-c2c(Cl)nc(C#N)n2S(=O)(=O)N(C)C)cc1,inactive,
C#CCOS(=O)OC1CCCCC1Oc1ccc(C(C)(C)C)cc1 (stereo not given),,3.43 µM (active)
COc1nc(C)nc(NC(=O)NS(=O)(=O)c2ccccc2CCC(F)(F)F)n1,inactive,
CC1=C(C(=O)Nc2ccccc2)SCCO1,inactive,

# Assay: APR_HepG2_MitoticArrest_72hr: Apredica 72-hour HepG2 Assay for Mitotic Arrest (AID 2282918)
# Conditions: high-content imaging, actives raise or lower the signal
# Procedure, shortened: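 Using high-content imaging of fixed HepG2 cells, phospho-histone H3 signal was measured following a 72 hr incubation with ten-point compound dilutions up to 200 uM. DMSO served as the negative control and baseline for bidirectional curve fitting.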
SMILES,outcome,AC50
CON(C)C(=O)Nc1ccc(Cl)c(Cl)c1,inactive,
N#Cc1nn(-c2c(Cl)cc(C(F)(F)F)cc2Cl)c(N)c1S(=O)C(F)(F)F (stereo not given),inactive,
CCOC(=O)C(Cl)Cc1cc(-n2nc(C)n(C(F)F)c2=O)c(F)cc1Cl (stereo not given),inactive,
N#Cc1cc(Br)c(O)c(Br)c1,inactive,
CCCC1COC(Cn2cncn2)(c2ccc(Cl)cc2Cl)O1 (stereo not given),inactive,
CC(Oc1ccc(Cl)cc1Cl)C(=O)O (stereo not given),inactive,
CO/C=C(/C(=O)OC)c1ccccc1Oc1cc(Oc2ccccc2C#N)ncn1,inactive,13.9 µM (active) and 24.7 µM (active) and 31 µM (active)
OC(c1ccc(Cl)cc1)(c1cncnc1)c1ccccc1Cl (stereo not given),inactive,
COc1cnc(OC)n2nc(NS(=O)(=O)c3c(OCC(F)F)cccc3C(F)(F)F)nc12,inactive,
CCCN(CCC)c1c([N+](=O)[O-])cc(S(N)(=O)=O)cc1[N+](=O)[O-],inactive,34 µM (active) and 82.3 µM (active)
COC(=O)c1ccccc1C(=O)OC,inactive,
COc1nc(C)nc(NC(=O)NS(=O)(=O)c2ccccc2Cl)n1,inactive,
COP(N)(=O)SC (stereo not given),inactive,
